This is a sample that favours compounds with a hit; in the whole collection about 22% have one here.
CYP2C9 activ = activators of human CYP2C9 | recombinant CYP2C9, luciferin-H conversion, luminescence; active compounds read high; factor 1 = untreated enzyme, 0 = blocked | activation factor at 5 µM | hit rate 1.4% among 96,000 | AID 1024;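 active = activation factor of 2 or more for CYP2C9 at a 5 µM dose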
CYP2C19 inh = blocks human cytochrome P450 2C19. P33261. inhibition, % at 5 µM. hit rate 21% among 96,000. CYP2C19 Supersomes, luciferin-H EGE luminescence, 30 min;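 active = CYP2C19 inhibition above a set limit at 5 µM in the primary screen, cut at about 50% in these data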
Target sequence (P33261 whole entry, looked up): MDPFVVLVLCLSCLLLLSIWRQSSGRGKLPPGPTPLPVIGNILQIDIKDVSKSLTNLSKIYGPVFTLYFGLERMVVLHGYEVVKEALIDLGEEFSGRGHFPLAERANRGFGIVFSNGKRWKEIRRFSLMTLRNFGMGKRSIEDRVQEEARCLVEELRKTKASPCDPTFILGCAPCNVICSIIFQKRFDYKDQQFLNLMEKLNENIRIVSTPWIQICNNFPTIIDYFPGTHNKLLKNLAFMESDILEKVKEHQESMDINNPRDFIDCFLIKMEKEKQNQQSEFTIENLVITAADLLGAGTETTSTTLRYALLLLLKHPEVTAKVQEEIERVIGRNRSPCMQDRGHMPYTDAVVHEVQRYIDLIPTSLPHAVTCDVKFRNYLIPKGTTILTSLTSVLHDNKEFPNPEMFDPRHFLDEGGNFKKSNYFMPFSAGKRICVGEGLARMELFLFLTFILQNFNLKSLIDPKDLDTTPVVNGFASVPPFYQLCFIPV
CYP2C19 activ = cytochrome P450 2C19 (human) activation. P33261. recombinant CYP2C19, luciferin-H EGE luminescence; active compounds read high; 0 = fully inhibited enzyme, 1 = untreated enzyme. activation factor at 5 µM. 96,000 tested, under 10 active;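 active = activation factor of at least 2 at 5 µM in the primary screen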
Measles CPE = protection of cells from measles virus | Measles virus-infected cells, CPE protection, absorbance | protection (pct of control), % at 4 µM | hit rate 1.5% among 140,000; in the data active = protection mostly above about 24%, no sharp cut-off; inactive = mostly below about 26%
CYP2C9 inh = human CYP2C9 inhibition; P11712; CYP2C9 Supersomes, luciferin-H conversion, luminescence; inhibition, % at 5 µM; hit rate 20% among 96,000; AID 777;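 active = blocking of liver enzyme CYP2C9 beyond about 50% at 5 µM, limit read from the data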
Numbers stand for hits; i = inactive; nt = no result given.

SMILES | CYP2C9 activ | CYP2C19 inh | CYP2C19 activ | Measles CPE | CYP2C9 inh
Cn1cccc1Cc1nnc(SCC(=O)NCC2CCCO2)n1-c1ccc(F)cc1 (centres undefined) | i | i | i | i | i
Cc1ccccc1-c1nc(CN2CCC(C(=O)NCCCN3CC(C)CC(C)C3)CC2)c(C)o1 (centres undefined) | i | i | i | nt | i
NS(=O)(=O)c1ccc(Nc2nc(-c3ccc4ccccc4c3)cs2)cc1 | i | i | i | i | i
Cc1ccc(-c2nc3ncccc3o2)cc1NC(=O)c1sc2ccccc2c1Cl | i | i | i | i | i
COCCn1c(SCc2ccc(C(=O)OC)o2)nc2cc(Cl)ccc2c1=O | i | 94 | i | i | 93
CCn1c(C)c(C)c2cc(C(=O)Nc3cccc(Cl)c3)ccc21 | 2.4 | i | i | i | i
COc1cc(C2C(C#N)=C(C)NC3=C2C(=O)CC(C)(C)C3)ccc1OCCO (centres undefined) | i | i | i | i | i
O=C(NC1CCCC1)C(c1ccsc1)N(CCc1ccccc1)C(=O)Cc1cccs1 (centres undefined) | nt | nt | nt | i | nt
COc1cccc(CNC(=O)Cn2nc(-c3ccc(Cl)cc3)ccc2=O)c1 | i | 55 | i | i | 77
COc1cc(NC(=S)N2CCN(C(=O)c3ccco3)CC2)c(OC)cc1Cl | nt | nt | nt | i | nt
Cc1ccc(C(C)C)cc1OCCOCCN1CCCC1 | i | i | i | i | i
N#CCC(=O)N1CCCCCC1 | i | i | i | i | i
O=C(NCc1cccnc1)c1cc(-c2ccccc2)on1 | i | i | i | i | i
CCOC(=O)c1cc(OC(=O)c2ccccc2)n(-c2ccccc2)n1 | i | i | i | i | i
N#Cc1nc(Cc2cccc3ccccc23)oc1NCC1CCCO1 (centres undefined) | i | 83.6 | i | i | 71.8
O=C(Nc1ccccc1Cl)c1ccc2c(c1)N(Cc1ccc(F)cc1)C(=O)CS2=O (centres undefined) | nt | nt | nt | i | nt
CCOC(=O)N1CCC(N2C(=O)c3ccccc3C2Nc2ccc(Cl)cn2)CC1 (centres undefined) | i | 58.5 | i | i | 57.6
COc1cc(OC)cc(C(=O)N(Cc2cc3cc(C)ccc3[nH]c2=O)C(C)C)c1 | i | i | i | 44.2 | i
CC(=O)Nc1c(C#N)c(C(C)(C)C)cn1C | i | i | i | i | i
COc1ccc(CC(=O)Nc2c3c(nn2-c2cccc(C)c2C)CS(=O)C3)cc1 (centres undefined) | i | 94 | i | i | i
O=C(CSc1nn(-c2ccccc2)c(=S)s1)NC(=O)NCc1ccco1 | i | i | i | i | i
COc1ccc(C2C(C#N)=C(N)Oc3cc4c(cc32)OCO4)cc1 (centres undefined) | i | 87 | i | i | 87
O=C(NCc1cccnc1)C1CC(c2ccc(F)cc2)=NO1 (centres undefined) | i | i | i | i | i
CC(C)C(c1nnnn1CC1CCCO1)N1CCN(Cc2ccc3c(c2)OCO3)CC1 (centres undefined) | i | i | i | i | i
COc1ccc(S(=O)(=O)Nc2ccc(NC(C)=O)cc2)cc1 | i | 97 | i | i | 90
SMILES | CYP2C9 activ | CYP2C19 inh | CYP2C19 activ | Measles CPE | CYP2C9 inh
COc1cccc(C2CC(c3ccccc3Cl)n3nc(N)nc3N2)c1 (centres undefined) | i | 85 | i | i | i
CCSc1nnc(NC(=O)CSc2nccn2-c2cccc(C)c2C)s1 | i | i | i | i | 70
O=C(CCCOc1ccccc1)N1CCN(c2ccccn2)CC1 | i | 80 | i | i | 69
CCCC1N2CC3([N+](=O)[O-])CN1CC([N+](=O)[O-])(C2)C3(C)C (centres undefined) | nt | nt | nt | i | nt
Cc1cc(OCC(=O)NCCCN(C)C)cc(C)c1Br | i | i | i | i | i
CCN(CC)S(=O)(=O)c1csc(C(=O)NC2CCCCC2)c1 | i | i | i | i | 61.8
c1ccc(CCc2nc(-c3cccnc3)no2)cc1 | i | 86 | i | i | i
CC1=C(C(=O)OC2CCCCC2)C(c2ccco2)n2ncnc2N1 (centres undefined) | i | 73 | i | i | 52
Fc1ccc(N2CCN(C(c3cccs3)c3nnnn3CCc3ccccc3)CC2)cc1 (centres undefined) | nt | nt | nt | i | nt
COC(=O)c1sccc1NC(=O)c1ccc(Cl)s1 | i | i | i | i | i
CCOC(=O)C1=C(CC)Nc2ccccc2N=C1NC(=O)Nc1ccc(Cl)c(Cl)c1 | i | 58 | i | i | 94
COC(=O)c1cccc(CSc2nnc(-c3ccco3)n2-c2ccccc2)c1 | i | i | i | i | 68
CCOC(=O)c1ccccc1NC(=O)Cn1c(-c2nonc2N)nc2ccccc21 | i | 76 | i | i | 92
CCOc1nc(S(=O)(=O)c2ccc(C)cc2)c(Cl)s1 | i | 83 | i | i | i
O=C1Cc2cccc3cccc1c23 | i | i | i | i | i
CCOC(=O)C1(C)NC(c2ccc(N(C)C)cc2)C2C(=O)N(c3ccc(OC)cc3)C(=O)C21 (centres undefined) | i | 57 | i | i | i
COc1ccc(-c2nn(-c3ccccc3)cc2/C=N/NC(=O)c2ccc3c(c2)OCO3)cc1 | i | i | i | i | 69.7
COc1ccc(S(=O)(=O)NC2CCCC2)cc1Br | 2.4 | 97.0 | i | i | i
O=C(CCNc1cc(Cl)cc(Cl)c1)c1ccco1 | i | 61 | i | i | i
COc1ccc(-c2cn3c(C)c(C(=O)N4CCN(c5ccc(F)cc5)CC4)sc3n2)cc1 | i | i | i | i | i
O=C(Cc1ccc(S(=O)(=O)N2CCCCC2)s1)Nc1cccc2ccccc12 | nt | nt | nt | i | nt
Cc1nc2ncnn2c(C)c1CCC(=O)N1CCOCC1 | i | i | i | i | i
COc1ccc(C2N(S(=O)(=O)c3ccc(C)cc3)CCN2S(=O)(=O)c2ccc(C)cc2)cc1 | i | 96 | i | i | 90
CCOC(=O)c1c(-c2ccccc2)nnn1-c1nc(OC)nc(N2CCOCC2)n1 | i | i | i | i | i
CCOC(=O)c1ccc(NS(=O)(=O)c2ccc3c(c2)oc(=O)n3C)cc1 | nt | nt | nt | i | nt
SMILES | CYP2C9 activ | CYP2C19 inh | CYP2C19 activ | Measles CPE | CYP2C9 inh
COc1ccc(OC)c(CCNC(=O)CC2Oc3ccc(C)cc3NC2=O)c1 (centres undefined) | i | i | i | i | i
COC(=O)c1ccccc1NC(=O)CN1CCC(NC(=O)c2ccccc2C)CC1 | i | 82 | i | i | 54
CCOC(=O)CN1NC2(CCCC(C)C2)NC1=S (centres undefined) | i | 61.2 | i | i | i
CCCn1nnnc1NCc1ccc(N2CCCC2)cc1 | nt | nt | nt | i | nt
CC(C)Cn1c(-c2cccs2)nc2ccccc21 | i | i | i | i | i
CCc1nnc(SCC(=O)Nc2ccc(C(C)=O)cc2)nc1CC | i | 74 | i | i | i
CC1CC(C)CN(C(=O)COC(=O)CCc2nc3ccccc3c(=O)[nH]2)C1 (centres undefined) | nt | nt | nt | i | nt
CCC1CCCCN1C(=O)CSc1nnc(-c2ccc3c(c2)OCCO3)o1 (centres undefined) | i | 99 | i | i | 80
Cn1c2ccccc2c2c(C(=O)NCc3ccco3)cn(C3CCCCC3)c(=O)c21 | i | i | i | 42 | i
CCCCn1c(=N)n(CC(O)COc2ccc(C)cc2)c2ccccc21 (centres undefined) | i | 52 | i | i | i
O=S(=O)(Nc1cccnc1)c1cccc(C(F)(F)F)c1 | i | i | i | i | i
CCC(C)NS(=O)(=O)c1ccc(S(=O)(=O)N2CC=C(c3ccc(F)cc3)CC2)cc1 (centres undefined) | nt | nt | nt | i | nt
CS(=O)(=O)N(Cc1ccco1)CC(O)Cn1cc(C=O)c2ccccc21 (centres undefined) | i | i | i | i | i
